{
  "source": "the supplement of paper PMC12632987",
  "binders": {"B1": {"name": "LC3A_132_267 (protein)", "chain": "SEELFEEALEELKEILDKIVDLLKAGKDPSPAITELYNTALEYSEKLSLEETEELVEKTIEYAEKLFAERLDPNDVEARRTLDIIEMLLEGVLIEKELRS"}, "B2": {"name": "LC3A_132_266 (protein)", "chain": "SEELFEKALEELKEILDKIVEALKAGEDPSPLINELYEKAKEYAKKLSLEETEKLVEETIEYAEKLFKERLDPNDEEAIRTLDIIEMLLEGVLIEKELES"}, "B3": {"name": "LC3A_132_308 (protein)", "chain": "GEELAKKLIEIAKEALRLVKEDDSKEEEVLELLREAKELMEKLAKEASPELAAKTFEEVEEILIEISRLAAKKGWDEVSDEAFALAAEAAQLKSDAKKKL"}, "B4": {"name": "LC3A_free_46_2355 (protein)", "chain": "VKAEILIDLLHEDEEVLKKAVEEIKKAAKEIAKKYGLKVEIKEEISKLPDGSYYAEIEITLTGETKEKLEKAVTELINKIDEIAKKYNVAAIISYEIIEE"}, "B5": {"name": "LC3A_free_46_2426 (protein)", "chain": "VDIDVDLLLEGDDEEKLKAAVEEIKEAFKKIAEEYNAELEIEVEFSTDPDGNHFAHINIKITSDDLETQQKIANESIDSIDKIAEKYGVSYIISVDIEKK"}, "B6": {"name": "LC3A_17_555 (protein)", "chain": "MEELKKELEELLKELEKLVKELEKYDPEAAKKLKEKLKEAKKALEKGDLKKALKILKEVAEEAAEVFDSLEHIDPELMSILSMEAEGLLIEALSLEEKLE"}, "B7": {"name": "LC3A_17_554 (protein)", "chain": "SEELKEEIKRLLEELEALVEELEKYDPEAAKELRKKLEEAKKALEEGDLEEALKILKEVAEEAAERWDSLEHIDPERMSILSMEAEGLLIEALSLEEKLE"}, "B8": {"name": "LC3A_28_1027 (protein)", "chain": "SAAEKAIEKAREEARKQKAEGKDIYVTIEVTSSTTLEDAKTIVEGIREIVEEFKDEKNINIIIDVERGVSQEVIDTLADGAEEIEKEYPNVNIIIALEEE"}, "B9": {"name": "LC3A_127_175 (protein)", "chain": "ELEELLKKLLEVAEELSEELSKPDADLEEIERLVKEAIELAKKALELDPRAEPILEAAEEIKKQLEQYKKAPEEKKEELREHMEMLAESLIIEIESLLLR"}, "B10": {"name": "LC3A_23_616 (protein)", "chain": "MYKVEIIVDIIVPKEEAEKVEKDLLETINKVLEKNKSKIKEYKIEVEKEELEDGTVLLTIKVTIIYDGNKEEAEELANELVSAIDKTAPDAVISAEVSKI"}, "B11": {"name": "LC3A_141_376 (protein)", "chain": "KEVEFELEAKGETPEEVVEKMDELEEKVLKAYEELGGGKVKVKVTLTLTNRETGEVKVVEEEFVGDKETIEMLLDGFLIEAASAVMRAPTDVKLKVVLEK"}, "B12": {"name": "LC3A_28_1118 (protein)", "chain": "SLAEKVIKAFEKQVEAAIASGEETLIEVEVSPELSQEEVEKLAKKMAEYAKKAAEKLKVSVLVSVEKGVSQEKIDIIADEAEKVEEEYPNVNVIIALEEE"}, "B13": {"name": "LC3A_3_1420 (protein)", "chain": "MEEELERALEELREAGWSEETLEALREVVEALLERGAEEEARRVLELVLENKDISSEDLLEVLREVLELLKTPGVSPEEAVERLEELLRIARNEQEIEEL"}, "B14": {"name": "LC3A_free_0_2100 (protein)", "chain": "MVTKVEVLGIIPDKSAKEAAEAIKEKLEEYGKKLSEEKGWKVTVELTEVDGSYVITVTIEGEGMSIEEGLEIADEIADLIEELAKEHGVEVTIYESVYEE"}, "B15": {"name": "LC3A_147_496 (protein)", "chain": "ATVEVDVLVKDKEAAEKVVEEFKKLVEKLKKQGIEVELEVEIEQISPDTWYVKITIKIKAKTEEEEKKVANEVVDEIEKIEEKYKDKILASLISVEIEEK"}, "B16": {"name": "LC3A_147_465 (protein)", "chain": "KKYEVVLDVLVKDLTPELLKDFEELAEEIKEKFPDAEVELKVETDPEDPSLTLVTLTVTVDTEEDAEKILDFLDEKEEELEKKYSDQILASMISKQEVEP"}, "B17": {"name": "LC3A_147_464 (protein)", "chain": "MKYRVELDVLVKNLTPELLADFEELAEEIKKKFPDAEVELKVETDPEDPSLSLVTLTVTVDTEEDAKKIEDFLDKKLEELEKKYKDQILASMISREKVEP"}, "B18": {"name": "LC3A_23_598 (protein)", "chain": "MYKVELIVSLIGEEEEIKKKAEKLKKEIEKILEKYKDKIISYKINVSFEKLEDGKTYLEIEVEIIIEDDEEVAEEIAEELTDAADKILPDGVISVEVEKL"}, "B19": {"name": "LC3A_141_368 (protein)", "chain": "TTLTITTDIGRASLDEIVAKMDELEEAALAAHRELGGGRVRVTVTITVKNLKTGETTTITEEFEADEEELELIMEGVLIEVASYALTEDAEVTVTVTLEG"}, "B20": {"name": "LC3A_3_1723 (protein)", "chain": "MEKIKAEALAVLKAQGASPETIKAAEELLKALEEKGFLEAAKTLLEELKKLKGVSSEDLLAALKDLLYKVTNEDLSEEEVIEEIKREFSVLKSAKEIEEL"}, "B21": {"name": "LC3A_141_386 (protein)", "chain": "MKKEFEFTATEEEAQEVFDFFDEVEKELLEMIEESGGKPVKVKVTIKATNDETGEVVEKEEEFTVTKENVSEVMEGLAIEVLSLLDKVKGTVEVKIEAEV"}, "B22": {"name": "LC3A_28_1018 (protein)", "chain": "SELEEQIEEIEKEVEEAIEKGEDVVVTLEIKGSMSEEEVREAMERVKEIVLEGAEKGKVDLVIDVDKDVSQEKLDIVLEAADEIEEKAPNVNVIIALEER"}, "B23": {"name": "LC3A_147_510 (protein)", "chain": "YLVEIDVDLLVKNAVEEVKKRFKEIVEKLKKKGYKVELEIKEEKIDENTYYVEVTIKIYAETKEEAEKAANETLSLLDEMLEELKDEILGSLISVDIEET"}, "B24": {"name": "LC3A_59_2020 (protein)", "chain": "SEEIEEYREKMRANIDDIDAFTATVREALEKFKDDPEKVKEILKAAMDVVVEELGADKEEAEKVLEEMLKILEEEKDKEKAIEKIVDLIRDLLLLTPIEE"}, "B25": {"name": "LC3A_free_8_2464 (protein)", "chain": "ASQKLVDTIVAKLDELEKALVKKAKEEGKSRLDILELELEVGSAIAELISNVDASPEEILKTLKEDLKDIIKVAKEIGEEVAKLAKEKSKEILAEAEALI"}, "B26": {"name": "LC3A_17_552 (protein)", "chain": "REELRERLRRLLEELRALVERLEPYDPEAARRLRERLERAEELLEAGRLREAAETLAEAAREAARRAEELEPKYGNEMSVLAMEFNGLELEAIGLLLELD"}, "B27": {"name": "LC3A_132_298 (protein)", "chain": "DEEKAKEILEKVKEKVEEAKENIDNEEKVEELLEEIEELIKEAEEKLSPELLAKVMEEVAELLDELSQKFLEAGKEHLAMLADGLAIEAESLALRAEKEI"}, "B28": {"name": "LC3A_3_1773 (protein)", "chain": "MEELLARFEEKLRAAGFSEEVIKEALAAIKTFLEKGREEVAETFLELMLEAKDLSEEKLLVMARMAKELAEESKVSEEELIKELKRLFESIAGIEELDEE"}, "B29": {"name": "LC3A_3_1887 (protein)", "chain": "MDEKIEETLKRLKEAGASEETLEAFKRVVEKLKARGWDEALNTLIEKVDELLDAPDEVRLAFLQDVLALLDTPGVSEEELIAGINELATLAKNEAEIIEL"}},
  "note": "Whole data set: some 2,300 sequences, median “median log2 fold change of GCK-ALFA target abundance (FLAG IP / Myc IP barcode read proportion)” near 0.095, cut for the lowest 2% near -0.47. The entries come from a sample that favours the lowest values as a whole.",
  "data": [
    {"molecular_target": "MAP1LC3A, Q9H492", "experiment": "median log2 fold change of GCK-ALFA target abundance (FLAG IP / Myc IP barcode read proportion) (log2 ratio); each designed protein is fused to an ALFA-tag nanobody in HEK293 cells to bring the named protein to FLAG-tagged glucokinase (GCK); Myc marks an untargeted standard; higher = target protein stabilised (more abundant)", "settings": "target protein: 3xFLAG-MCP-GCK-ALFA reporter; HEK293 landing pad (RPLP)", "procedure,_shortened": "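An ALFA-nanobody-fused binder library was recombined into HEK293 landing-pad cells and induced with 2 μg mL^−1 doxycycline. Cells were transfected with a plasmid expressing a FLAG-tagged target and a Myc-tagged standard. After 48 h, lysates underwent anti-FLAG and anti-Myc immunoprecipitation, and circular RNA barcodes were reverse transcribed, amplified and sequenced. Target abundance is the per-binder median log2 ratio of FLAG to Myc barcode read proportions. Barcodes needed ≥10^−7 proportion in both replicates, binders ≥3 barcodes per replicate, and a 10^−6 pseudocount was added; the two replicates were pooled.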", "values": [
      {"binder": "B1", "median log2 fold change": -0.528},
      {"binder": "B2", "median log2 fold change": 0.165},
      {"binder": "B3", "median log2 fold change": 0.14},
      {"binder": "B4", "median log2 fold change": -0.335},
      {"binder": "B5", "median log2 fold change": 0.0526},
      {"binder": "B6", "median log2 fold change": -0.476},
      {"binder": "B7", "median log2 fold change": 0.24},
      {"binder": "B8", "median log2 fold change": 0.173},
      {"binder": "B9", "median log2 fold change": 0.0944},
      {"binder": "B10", "median log2 fold change": -0.672},
      {"binder": "B11", "median log2 fold change": -0.00697},
      {"binder": "B12", "median log2 fold change": -0.00261},
      {"binder": "B13", "median log2 fold change": 0.3},
      {"binder": "B14", "median log2 fold change": -0.121},
      {"binder": "B15", "median log2 fold change": -0.154},
      {"binder": "B16", "median log2 fold change": -0.192},
      {"binder": "B17", "median log2 fold change": -0.487},
      {"binder": "B18", "median log2 fold change": -0.0746},
      {"binder": "B19", "median log2 fold change": -0.781},
      {"binder": "B20", "median log2 fold change": 0.206},
      {"binder": "B21", "median log2 fold change": 0.221},
      {"binder": "B22", "median log2 fold change": -0.171},
      {"binder": "B23", "median log2 fold change": -0.119},
      {"binder": "B24", "median log2 fold change": -0.571},
      {"binder": "B25", "median log2 fold change": -0.304},
      {"binder": "B26", "median log2 fold change": 0.248},
      {"binder": "B27", "median log2 fold change": -0.0134},
      {"binder": "B28", "median log2 fold change": 0.23},
      {"binder": "B29", "median log2 fold change": 0.21}
    ]}
  ]
}
